# NALP1 inh: NALP1 inflammasome inhibitors in reconstituted yeast, colorimetric, S. cerevisiae, triplicate retest; AID 2071, 2009; inhibition, % at 10 µM; actives 0.61% (n = 280,000); S. cerevisiae NALP1/ASC/caspase-1 growth, X-gal OD620, 72 h; in the data active = inhibition mostly above about 24%, no sharp cut-off; inactive = mostly below about 32%
# PfHsp90 yeast 2: growth inhibition of PfHsp90-expressing yeast, primary screen, antimalarial PfHsp90 inhibitor project, S. cerevisiae, BacTiter-Glo luminescence, single point, set 2 | BacTiter-Glo ATP, 48 h; yeast lacking PDR1 and PDR3 efflux regulators | inhibition, % at 9.4 µM | actives 0.32% (n = 310,000);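 active = every replicate shows inhibition above about 80%, whatever the replicate mean, limit read from the data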;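 also: 0% = DMSO neutral controls and 100% = 20 µM radicicol positive controls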
# SKKanGAS inh: S. pyogenes SKKanGAS growth inhibitors in kanamycin, primary screen, streptokinase expression inhibitor project, SKKanGAS strain, BacTiter-Glo luminescence | 6 h | inhibition, % at 7.5 µM | AID 1662, 2009 | actives 1.3% (n = 300,000);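 active = mean replicate score, as percent of positive control median, at least 50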;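 also: strain carries kanamycin resistance gene driven by streptokinase promoter and grows in 40 µg/ml kanamycin; loss of luminescence reflects streptokinase promoter inhibition or plain growth inhibition; 0% = median of DMSO wells and 100% = positive control at its reference dose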
# tim23-1 inh: growth inhibitors of tim23-1 mutant yeast, primary screen, luminescence, uHTS; S. cerevisiae tim23-1 growth, BacTiter-Glo luminescence, 24 h; inhibition, % at 20 µM; actives 1.3% (n = 330,000);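 active = growth inhibition of the mutant yeast at or above 50%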;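 also: temperature-sensitive mutant grown at 25 °C; plate controls were DMSO-treated mutant yeast for no effect and medium wells lacking yeast for full effect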
# tim10-1 inh: growth inhibitors of tim10-1 mutant yeast, primary screen, luminescence, uHTS | S. cerevisiae tim10-1 ts strain growth, BacTiter-Glo, 24 h | inhibition, % at 20 µM | actives 2.2% (n = 330,000) | AID 463190, 2010;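 active = inhibition of at least 40%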;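 also: mutant grown at 25 °C; 0% = DMSO wells with yeast and 100% = wells holding no yeast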
# TIM10 inh: growth inhibitors of isogenic TIM10 control yeast, primary screen, counter-screen for tim10-1 yeast inhibitor project, luminescence, uHTS | S. cerevisiae TIM10 strain growth, BacTiter-Glo luminescence, 24 h | inhibition, % at 10 µM | actives 1.4% (n = 330,000);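 active = inhibition of 40% or more at the single tested concentration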;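 also: wild-type TIM10 isogenic control strain grown at permissive 25 °C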
# An asterisk follows results filed as active; · = no result shown; + = active, no number. Sampled rows, rich in hits. Any-hit rate of the full collection: about 4.8%.
SMILES,NALP1 inh,PfHsp90 yeast 2,SKKanGAS inh,tim23-1 inh,tim10-1 inh,TIM10 inh
CCCCC(=O)Nc1ccc(C(=O)NNC(=S)NC(=O)c2cccs2)cc1,-0.1,·,66.6*,23.8,6.5,13.8
Cc1cccnc1Nc1nc(-c2ccccn2)cs1,12.0,106.0*,106.0*,10.2,-29.5,34.5
Fc1ccc(/C=C2\CCCC3=C2Nc2ncnn2C3c2ccc(F)cc2)cc1 (stereo not drawn),-18.0,·,64.0*,31.9,38.1,37.2
CCc1ccc(NC(=O)c2cc(Br)ccc2Br)cc1,42.0*,·,15.6,17.2,2.4,8.5
CCOC(=O)CCNC(=O)Nc1ccc2nc(C)n(Cc3ccccc3Cl)c(=O)c2c1,31.3,-2.6,-8.1,20.4,7.1,0.0
COc1ccc(C(=O)n2nc(C#N)c(C#N)c2N)cc1,37.0*,6.4,2.7,-6.8,-12.0,-4.3
O=S(=O)(c1ccc(F)cc1)c1nc(-c2ccccc2)oc1N1CCOCC1,15.1,3.9,54.1*,27.0,28.5,3.3
C/C(=N/NC(=O)CCC(=O)Nc1ccc(Br)cc1)c1ccc(Br)cc1,9.3,0.4,1.0,-4.7,-2.7,-5.5
COc1ccc2nc(N/C(N)=N/C(=S)Nc3c(C)cccc3C)nc(C)c2c1,3.1,-80.3,50.7*,23.1,24.2,28.5
COc1ccc(C(=O)CSc2nnc(Cn3nnc4ccccc43)n2C)cc1,1.4,11.3,3.9,9.8,9.4,-18.0
C/C(=N/NS(=O)(=O)c1ccc(Cl)cc1)c1cccc(NC(=O)c2ccc(Cl)cc2Cl)c1,-2.1,-3.6,64.2*,12.7,15.3,13.2
O=C(c1cc2cc(Br)ccc2o1)N1CCCCC1,-0.7,-1.9,-2.6,19.4,18.7,-20.8
O=C(N/N=C\C=C\c1ccc([N+](=O)[O-])o1)c1cccs1,-31.9,3.3,91.2*,12.8,27.6,0.4
Cc1ccccc1-c1nn(-c2ccc(F)cc2F)cc1CNCCCO,19.8*,8.2,-5.4,5.1,6.2,3.1
Cc1cccc(OCCn2c(NC(=O)c3ccco3)nc3ccccc32)c1,24.7,-12.9,62.0*,38.5,25.7,33.5
Cc1nc2cc(NC(=O)NCc3ccco3)ccc2n1C,-29.2,32.4,-8.6,9.0,0.4,9.4
Cc1nc(NC(=S)NC(=O)c2ccco2)sc1C(=O)N(C)C,16.3,11.5,35.4,33.7,13.9,16.6
CCN(c1cccc2ccccc12)S(=O)(=O)c1cccs1,·,-11.2,·,15.3,-5.8,-5.4
Cc1ccc(-c2csc(NC(=O)c3ccc([N+](=O)[O-])o3)n2)cc1,-4.7,5.6,55.3*,43.5,-139.3,-84.5
CCCn1c(SCc2nc3ccccc3s2)n[nH]c1=O,32.7*,14.6,-0.7,7.2,17.8,9.1
Cc1ccc(NC(=O)c2cnc(N3CCN(c4ccccn4)CC3)c3ccccc23)c(Br)c1,8.3,-35.8,-4.0,·,·,·
O=C(NCc1ccccn1)C1CCCN(S(=O)(=O)c2cccc3nsnc23)C1 (stereo not drawn),31.8*,-20.4,5.9,4.6,-0.4,-2.4
CCCOC(=O)c1ccc(NC(=O)Oc2ccccc2)cc1,22.3*,-3.5,-11.1,-16.7,-17.8,-16.7
Nc1ccc2nc(-c3ccc(Cl)cc3)[nH]c2c1,4.9,10.5,83.7*,14.4,-1.7,17.1
CC[C@@H](CC1CCCCC1)C(=O)N(Cc1ccccc1)c1ccccc1,·,-10.8,·,18.4,11.7,5.4
SMILES,NALP1 inh,PfHsp90 yeast 2,SKKanGAS inh,tim23-1 inh,tim10-1 inh,TIM10 inh
CSC1=NC(C)(C)C=C(/C=C/c2ccc(Cl)cc2Cl)N1,30.3,9.4,-17.3,44.1,37.8,23.6
COC(=O)c1ccccc1NC(=O)/C=C/C(=O)O,41.1,-21.8,12.9,8.3,1.9,-6.4
FC(F)(F)c1cnc(NNC(=S)Nc2ccc(Cl)cc2)c(Cl)c1,33.0,12.2,15.6,5.5,28.0,10.5
Cc1nnc(NC(=O)c2ccc(S(=O)(=O)N3CC(C)CC(C)C3)cc2)o1 (stereo not drawn),-5.4,9.4,53.8*,2.2,20.9,9.4
Cc1cccc(CC(Cc2nc3ccccc3[nH]2)c2nc3ccccc3[nH]2)c1 (stereo not drawn),19.2,-7.9,60.9*,-1.2,-8.1,13.7
COCCNc1oc(-c2ccco2)nc1S(=O)(=O)c1ccccc1,6.5,11.0,3.1,1.8,-7.0,-5.6
Cc1nn(-c2ccc(Cl)cc2)c(Cl)c1/C=N/NC(=O)c1ccc(NS(=O)(=O)c2cccs2)cc1,·,-15.0,63.1*,11.0,-4.7,15.1
COc1ccccc1C(=O)Nc1onc(C)c1C#N,13.5,-10.7,-25.4,2.0,-2.1,-16.6
O=C(N/N=C/c1ccc([N+](=O)[O-])o1)c1ccc(NS(=O)(=O)c2cccs2)cc1,13.6,4.6,72.5*,26.2,18.3,8.2
CC1=NN(c2ccc(Cl)c(C(=O)O)c2)C(=O)/C1=C\c1ccc(-c2ccc(C(=O)O)cc2)o1,0.3,-8.7,3.3,·,·,·
O=C(NC(=S)Nn1cnc2c(cnn2-c2ccccc2)c1=O)c1ccc(Oc2ccccc2)cc1,21.0,1.6,89.3*,-5.8,1.8,4.3
CCOc1cc([N+](=O)[O-])cc(/C=N/NC(=O)c2c(-c3ccccc3)noc2C)c1O,3.9,-40.1,91.8*,9.9,29.2,-28.5
NC(=O)c1ccc(NC(=O)COC(=O)c2c3c(nc4ccccc24)/C(=C\c2cccs2)CCC3)cc1,31.9,·,91.0*,24.7,28.0,11.3
Nc1ccc2nc(-c3cc(Cl)c(N)c(Cl)c3)[nH]c2c1,15.5,4.0,63.3*,-3.4,14.2,14.0
COc1cc(C#Cc2c(-c3cncn3C)n(C)c3ccc(-c4ccc(OC)nc4)cc23)cc(OC)c1,·,+,·,24.9,24.4,4.5
C/C(=N\N(C)C)C1=C(O)c2ccccc2C1=O,53.9,-11.1,-0.5,21.7,8.3,5.0
CCCOC(=O)c1ccc(NC(=O)c2ccc(Br)o2)cc1,61.3*,-10.1,0.2,26.2,-19.4,-3.6
COc1ccc(CNC(=O)c2ccc(NC(=O)C3=CSCCO3)cc2)cc1,13.4,-3.5,-7.4,-5.5,16.3,10.1
Cc1cc(=O)oc2cc(OCC(=O)NCCc3nc4ccccc4[nH]3)ccc12,38.3*,·,1.9,-6.6,1.0,-18.2
CC1C(=O)N2CCCc3cc(S(=O)(=O)Nc4ccccc4C(N)=O)cc1c32 (stereo not drawn),·,·,1.6,5.2,-1.1,15.0

# Source: PubChem (several laboratories)
